# About 410 targets per protein were measured; listed, in parts, are those with the strongest signals and a random draw of the rest.
# B1: Latrophilin-3 (Homo sapiens), Q9HAR2 (protein)
# chain: MWPSQLLIFMMLLAPIIHAFSRAPIPMAVVRRELSCESYPIELRCPGTDVIMIESANYGRTDDKICDSDPAQMENIRCYLPDAYKIMSQRCNNRTQCAVVAGPDVFPDPCPGTYKYLEVQYECVPYKVEQKVFLCPGLLKGVYQSEHLFESDHQSGAWCKDPLQASDKIYYMPWTPYRTDTLTEYSSKDDFIAGRPTTTYKLPHRVDGTGFVVYDGALFFNKERTRNIVKFDLRTRIKSGEAIIANANYHDTSPYRWGGKSDIDLAVDENGLWVIYATEQNNGKIVISQLNPYTLRIEGTWDTAYDKRSASNAFMICGILYVVKSVYEDDDNEATGNKIDYIYNTDQSKDSLVDVPFPNSYQYIAAVDYNPRDNLLYVWNNYHVVKYSLDFGPLDSRSGQAHHGQVSYISPPIHLDSELERPSVKDISTTGPLGMGSTTTSTTLRTTTLSPGRSTTPSVSGRRNRSTSTPSPAVEVLDDMTTHLPSASSQIPALEESCEAVEAREIMWFKTRQGQIAKQPCPAGTIGVSTYLCLAPDGIWDPQGPDLSNCSSPWVNHITQKLKSGETAANIARELAEQTRNHLNAGDITYSVRAMDQLVGLLDVQLRNLTPGGKDSAARSLNKAMVETVNNLLQPQALNAWRDLTTSDQLRAATMLLHTVEESAFVLADNLLKTDIVRENTDNIKLEVARLSTEGNLEDLKFPENMGHGSTIQLSANTLKQNGRNGEIRVAFVLYNNLGPYLSTENASMKLGTEALSTNHSVIVNSPVITAAINKEFSNKVYLADPVVFTVKHIKQSEENFNPNCSFWSYSKRTMTGYWSTQGCRLLTTNKTHTTCSCNHLTNFAVLMAHVEVKHSDAVHDLLLDVITWVGILLSLVCLLICIFTFCFFRGLQSDRNTIHKNLCISLFVAELLFLIGINRTDQPIACAVFAALLHFFFLAAFTWMFLEGVQLYIMLVEVFESEHSRRKYFYLVGYGMPALIVAVSAAVDYRSYGTDKVCWLRLDTYFIWSFIGPATLIIMLNVIFLGIALYKMFHHTAILKPESGCLDNIKSWVIGAIALLCLLGLTWAFGLMYINESTVIMAYLFTIFNSLQGMFIFIFHCVLQKKVRKEYGKCLRTHCCSGKSTESSIGSGKTSGSRTPGRYSTGSQSRIRRMWNDTVRKQSESSFITGDINSSASLNREGLLNNARDTSVMDTLPLNGNHGNSYSIASGEYLSNCVQIIDRGYNHNETALEKKILKELTSNYIPSYLNNHERSSEQNRNLMNKLVNNLGSGREDDAIVLDDATSFNHEESLGLELIHEESDAPLLPPRVYSTENHQPHHYTRRRIPQDHSESFFPLLTNEHTEDLQSPHRDSLYTSMPTLAGVAATESVTTSTQTEPPPAKCGDAEDVYYKSMPNLGSRNHVHQLHTYYQLGRGSSDGFIVPPNKDGTPPEGSSKGPAHLVTSL
# Experiments:
# Experiment in all cases: glycan array binding signal (z-score within array); higher = stronger binding
# Details in all cases: glycan notation: IUPAC condensed, linker removed
# Fuc(a1-2)Gal = molecular target: Fuc(a1-2)Gal
# In short: (§1)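 Negative Z-scores can be read as non-binding. The Z-score is calculated within each array and then averaged across arrays of one protein sequence at different concentrations or buffers and across linkers. Arrays, 3228 in all, were curated from the Consortium for Functional Glycomics database and kept only where the protein sequence was available.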
# [1] = molecular target: Fuc(a1-2)Gal(b1-3)GalNAc(b1-4)[Neu5Ac(a2-3)]Gal(b1-4)Glc
# In short: as §1
# Fuc(a1-2)Gal(b1-3)GlcNAc = molecular target: Fuc(a1-2)Gal(b1-3)GlcNAc
# In short: as §1
# [2] = molecular target: Fuc(a1-2)Gal(b1-3)GlcNAc(b1-3)GalNAc
# In short: as §1
# [3] = molecular target: Fuc(a1-2)Gal(b1-4)GlcNAc(b1-2)[Fuc(a1-2)Gal(b1-4)GlcNAc(b1-4)]Man(a1-3)[Fuc(a1-2)Gal(b1-4)GlcNAc(b1-2)Man(a1-6)]Man(b1-4)GlcNAc(b1-4)GlcNAc
# In short: as §1
# [4] = molecular target: Fuc(a1-2)Gal(b1-4)GlcNAc(b1-3)Gal(b1-4)GlcNAc(b1-3)Gal(b1-4)GlcNAc
# In short: as §1
# [5] = molecular target: Fuc(a1-2)Gal(b1-4)GlcNAc(b1-6)GalNAc
# In short: as §1
# [6] = molecular target: Fuc(a1-2)Gal(b1-4)[Fuc(a1-3)]GlcNAc(b1-3)GalNAc
# In short: as §1
# [7] = molecular target: Fuc(a1-2)[Gal(a1-3)]Gal(b1-3)GlcNAc(b1-2)Man(a1-3)[Fuc(a1-2)[Gal(a1-3)]Gal(b1-3)GlcNAc(b1-2)Man(a1-6)]Man(b1-4)GlcNAc(b1-4)[Fuc(a1-6)]GlcNAc
# In short: as §1
# [8] = molecular target: Fuc(a1-2)[Gal(a1-3)]Gal(b1-4)Glc
# In short: as §1
# [9] = molecular target: Fuc(a1-2)[Gal(a1-3)]Gal(b1-4)GlcNAc(b1-2)Man(a1-3)[Fuc(a1-2)[Gal(a1-3)]Gal(b1-4)GlcNAc(b1-2)Man(a1-6)]Man(b1-4)GlcNAc(b1-4)GlcNAc
# In short: as §1
# [10] = molecular target: Fuc(a1-2)[GalNAc(a1-3)]Gal(b1-4)GlcNAc(b1-3)GalNAc
# In short: as §1
# [11] = molecular target: Fuc(a1-2)[GalNAc(a1-3)]Gal(b1-4)[Fuc(a1-3)]GlcNAc(b1-3)GalNAc
# In short: as §1
# [12] = molecular target: Fuc(a1-3)[Gal(b1-4)]GlcNAc(b1-6)[Neu5Ac(a2-3)Gal(b1-3)]GalNAc
# In short: as §1
# Gal(a1-2)Gal = molecular target: Gal(a1-2)Gal
# In short: as §1
# [13] = molecular target: Gal(a1-3)Gal(b1-3)GlcNAc(b1-6)GalNAc
# In short: as §1
# Gal(a1-3)Gal(b1-4)GlcNAc = molecular target: Gal(a1-3)Gal(b1-4)GlcNAc
# In short: as §1
# [14] = molecular target: Gal(b1-3)[Fuc(a1-4)]GlcNAc
# In short: as §1
# [15] = molecular target: Gal(b1-3)[Fuc(a1-4)]GlcNAc(b1-3)Gal(b1-3)[Fuc(a1-4)]GlcNAc
# In short: as §1
# [16] = molecular target: Gal(b1-4)GlcNAc(b1-2)Man(a1-6)Man(b1-4)GlcNAc(b1-4)GlcNAc
# In short: as §1
# [17] = molecular target: Gal(b1-4)GlcNAc(b1-3)Gal(b1-4)GlcNAc
# In short: as §1
# [18] = molecular target: Gal(b1-4)GlcNAc(b1-3)[Gal(b1-4)GlcNAc(b1-6)]Gal(b1-4)GlcNAc
# In short: as §1
# Gal(b1-6)Gal = molecular target: Gal(b1-6)Gal
# In short: as §1
binder,measurement,setting,value
B1,glycan array binding signal (z-score),Fuc(a1-2)Gal,0.041
same,glycan array binding signal (z-score),[1],-0.493
same,glycan array binding signal (z-score),Fuc(a1-2)Gal(b1-3)GlcNAc,-0.169
same,glycan array binding signal (z-score),[2],0.261
same,glycan array binding signal (z-score),[3],-0.478
same,glycan array binding signal (z-score),[4],0.659
same,glycan array binding signal (z-score),[5],2.91
same,glycan array binding signal (z-score),[6],4.34
same,glycan array binding signal (z-score),[7],-0.721
same,glycan array binding signal (z-score),[8],0.962
same,glycan array binding signal (z-score),[9],-0.684
same,glycan array binding signal (z-score),[10],-0.844
same,glycan array binding signal (z-score),[11],4.19
same,glycan array binding signal (z-score),[12],-0.297
same,glycan array binding signal (z-score),Gal(a1-2)Gal,2.83
same,glycan array binding signal (z-score),[13],-0.37
same,glycan array binding signal (z-score),Gal(a1-3)Gal(b1-4)GlcNAc,-0.823
same,glycan array binding signal (z-score),[14],-0.275
same,glycan array binding signal (z-score),[15],-0.618
same,glycan array binding signal (z-score),[16],3.58
same,glycan array binding signal (z-score),[17],-0.111
same,glycan array binding signal (z-score),[18],3.02
same,glycan array binding signal (z-score),Gal(b1-6)Gal,-0.409
